According to PubChem BioAssay (NCATS):
Inconclusive results are not listed. The source made the active and inactive calls. Unless noted, the call rests on the fitted dose curve; in most records, active means well fitted curve in the direction sought with a large enough effect; inconclusive means small, poorly fitted or top-dose-only effect, or another doubt; inactive means no such curve, though single readings can be large; an effect the other way counts as inactive or inconclusive.

Tests used:
[1] = AP1 Signaling Pathway (AID 357; active means well fitted curve in either direction with a large enough effect, not every such curve was filed as active;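 further: ME-180 reporter cells stimulated with EGF at its EC50 level; on the % scale 0 is the no-effect control and ±100 the full control effect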); conditions: ME-180 AP-1-bla reporter, EGF-induced, beta-lactamase ratio, 5 h; at 7.69 µM (top of the series) unless noted
Summary of the method: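 Read-out was the 460nm/530nm emission ratio (excitation 405nm) after CCF4 loading for 2.5 hours at room temperature. Cells carried an AP-1-driven beta-lactamase reporter, were stimulated with EC50 EGF plus compound for 5 hours, and AC50 values came from titrations.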

[2] = target: Cytochrome P450 1A2 (Homo sapiens) (UniProt P05177); experiment: p450-cyp1a2 (AID 410; calls by dose curve;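 further: -100% = full effect of reference inhibitor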)
Summary of the method: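 Luminescent readout of luciferin formed from Luciferin-ME by human CYP1A2; data normalized against complete inhibition by 57 uM furafylline. Enzyme 20nM, substrate 100uM at Km, 100mM KPO4 buffer, 60 min reaction at room temperature.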

[3] = Stat Signaling Pathway (AID 446; active means well fitted curve in either direction with a large enough effect, not every such curve was filed as active;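 further: ME-180 cervical cancer cells given 40 pM IL-6 alongside compound; SIE-controlled beta-lactamase reporter measured as 460/530 nm FRET emission ratio; on the % scale 0 is the no-effect control and ±100 the full control effect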)
Summary of the method: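 ME-180 SIE-bla cells; overnight plating; cpd + IL-6 40 pM, 5 h, 37 C; LiveBLAzer 2.5 h RT; 460/530 nm emission ratio. Normalized to 300 pM IL-6 and 125 nM JAK inhibitor controls.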

[4] = target: Glucocorticoid receptor (Homo sapiens) (UniProt P04150); experiment: GR-EFC Redistribution (AID 451; calls by dose curve; further: potency means the concentration at half of the fitted maximal effect); conditions: CHO-K1 GR-EFC translocation, beta-gal luminescence, 2 h
Summary of the method: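 CHO-K1 cells expressing nuclear EA and GR-ED fragments of b-gal; compounds titrated up to 46 uM final, 2 h at 37 C. GR nuclear translocation read as complemented b-gal luminescence after 1 h RT detection.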

[5] = target: Mitogen-activated protein kinase 10 (Mus musculus) (UniProt Q61831); experiment: JNK3 AlphaScreen Assay (AID 530; active means well fitted curve in either direction with a large enough effect, not every such curve was filed as active;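 further: kinase came from lysate of stimulated human HepG2 cells; signal reports phosphorylation of biotinylated GST-cJun 1-79 at Ser73 with 10 µM ATP; on the % scale 0 is the no-effect control and ±100 the full control effect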)
Summary of the method: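 Pre-activated (IL-1β/TNFα) JNK3 in HepG2 lysates phosphorylates biotin-GST-cJun(1-79), 10 uM ATP; anti-phospho-cJun(Ser73) AlphaScreen read at room temperature, pH 7.6 Tris buffer. Compounds pre-incubated 15 min as titrations.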

[6] = target: 3',5'-cyclic-AMP phosphodiesterase 4B (Homo sapiens) (UniProt Q07343); experiment: qHTS Assay for Inhibitors of PDE-IV (AID 607; active means well fitted activation curve with a large enough effect in the main read-out, with a control signal flat, not every such curve was filed as active; further: % of control where 0% means no effect)
Summary of the method: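 ACTOne HEK293 cells carry a modified cAMP-gated CNG channel and express endogenous PDE4; plated 1000 cells/well, compounds up to 22.9 uM final. Membrane-potential dye fluorescence (ex 535/em 590) was read; parental cells received 10 uM forskolin + 100 uM RO 20-1724.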

[7] = target: Guanine nucleotide-binding protein G(i) subunit alpha-1 (Homo sapiens) (UniProt P63096); experiment: qHTS Assay for Inhibitors of RGS12 GoLoco Motif Activity (Green Fluorophore) (AID 879);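 further: 0% = labeled peptide with Gαi1 and full inhibition = labeled peptide alone without protein; negative values mean loss of peptide binding seen as reduced polarization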
Chain of Guanine nucleotide-binding protein G(i) subunit alpha-1 (Homo sapiens) (P63096 whole entry, looked up): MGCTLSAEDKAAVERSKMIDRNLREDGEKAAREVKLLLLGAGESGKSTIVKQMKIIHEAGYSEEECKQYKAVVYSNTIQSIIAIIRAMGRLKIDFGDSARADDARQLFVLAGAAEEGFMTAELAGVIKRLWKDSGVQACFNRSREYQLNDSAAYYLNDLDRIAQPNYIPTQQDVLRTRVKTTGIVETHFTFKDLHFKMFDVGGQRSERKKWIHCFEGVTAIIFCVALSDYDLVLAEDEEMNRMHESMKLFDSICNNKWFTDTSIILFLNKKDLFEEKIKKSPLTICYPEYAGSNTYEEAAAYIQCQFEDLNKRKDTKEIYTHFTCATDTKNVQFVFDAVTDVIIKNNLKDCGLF
Summary of the method: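 Fluorescence polarization assay: 50 nM Gαi1 with 10 nM FITC-labeled RGS12 GoLoco peptide in 10 mM Tris pH 7.5, 150 mM NaCl, 0.1 mM GDP, 0.05% NP40, 10 min at room temperature with compound.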

[8] = qHTS Assay for Identification of Small Molecule Agonists for Hypoxia Response Element Signaling Pathway (AID 914; active means well fitted activation curve with a large enough effect in the signal ratio, with a control signal flat, not every such curve was filed as active; the % refers to the signal ratio; further: % of control where 0% means no effect); conditions: ME-180 (cervical carcinoma) HRE-bla reporter, beta-lactamase ratio, CoCl2, 17 h; activation: hits give high values
Summary of the method: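 In Opti-MEM containing 0.5% dialyzed FBS and 10 mM HEPES, ME-180 HRE-bla cells received a compound titration and EC50 CoCl2. They were incubated 17 hours, then CCF4-loaded 2.5 hours at room temperature before ratio reading.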

[9] = qHTS Assay for Identification of Small Molecule Agonists for Thrombopoietin (TPO) Signaling Pathway (AID 917); further: on the % scale 0 is the no-effect control and ±100 the full control effect
Summary of the method: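 Murine Ba/F3 cells stably expressing human TPO receptor and a Glycoprotein IIb promoter–luciferase reporter were IL-3-starved overnight, then treated with compounds plus TPO (26 pM final, its EC50) for 24 hrs at 37 C; luminescence was read.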

[10] = target: Muscarinic acetylcholine receptor M1 (Rattus norvegicus) (UniProt P08482); experiment: qHTS Assay for Antagonists of Acetylcholine Muscarinic M1 Receptor: Measurement of IP-One Response (AID 944); further: nearly all actives have a fitted effect of over 75% in size
Chain of Muscarinic acetylcholine receptor M1 (Rattus norvegicus) (P08482 whole entry, looked up): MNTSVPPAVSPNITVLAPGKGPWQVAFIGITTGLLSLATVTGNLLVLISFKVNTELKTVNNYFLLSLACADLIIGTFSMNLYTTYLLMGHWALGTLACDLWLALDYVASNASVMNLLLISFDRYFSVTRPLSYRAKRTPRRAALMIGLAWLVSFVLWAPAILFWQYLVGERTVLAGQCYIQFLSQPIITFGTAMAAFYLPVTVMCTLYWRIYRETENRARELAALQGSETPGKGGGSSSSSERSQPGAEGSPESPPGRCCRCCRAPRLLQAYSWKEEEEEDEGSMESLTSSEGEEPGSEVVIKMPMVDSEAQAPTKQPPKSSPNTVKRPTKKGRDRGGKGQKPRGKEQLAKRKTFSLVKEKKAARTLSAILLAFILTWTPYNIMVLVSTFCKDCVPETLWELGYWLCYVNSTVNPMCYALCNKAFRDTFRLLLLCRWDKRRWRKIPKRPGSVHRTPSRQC
Summary of the method: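 M1-CHO (rat), 2000 cells/well, overnight recovery; cpd 10 min; carbachol EC80 (200 nM), 30 min, HEPES buffer + 50 mM LiCl pH 7.4; IP-One HTRF, Ex 337, Em 620/665 nm.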

[11] = target: Pyruvate kinase (Leishmania mexicana) (UniProt Q27686); experiment: qHTS Validation Assay for Inhibitors of Leishmania Mexicana Pyruvate Kinase (AID 945);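 further: 0% = DMSO only neutral control wells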
Chain of Pyruvate kinase (Leishmania mexicana) (Q27686 2-499 E452W): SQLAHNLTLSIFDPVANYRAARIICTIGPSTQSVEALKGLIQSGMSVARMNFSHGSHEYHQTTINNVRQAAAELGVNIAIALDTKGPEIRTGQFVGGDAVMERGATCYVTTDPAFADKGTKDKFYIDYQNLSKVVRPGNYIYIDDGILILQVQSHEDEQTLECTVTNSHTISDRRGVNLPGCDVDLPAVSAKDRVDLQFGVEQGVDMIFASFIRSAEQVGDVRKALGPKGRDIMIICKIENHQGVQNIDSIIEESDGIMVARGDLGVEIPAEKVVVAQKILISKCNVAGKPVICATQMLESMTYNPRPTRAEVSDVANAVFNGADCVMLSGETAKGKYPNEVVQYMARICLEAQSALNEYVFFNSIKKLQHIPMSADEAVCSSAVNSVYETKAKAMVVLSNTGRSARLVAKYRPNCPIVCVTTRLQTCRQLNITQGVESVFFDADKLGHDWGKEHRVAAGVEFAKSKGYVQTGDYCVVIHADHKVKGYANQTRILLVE
Summary of the method: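 An endpoint luciferase assay: 0.2 nM LmPYK E451W turns over 0.5 mM PEP with 0.1 mM ADP for 1 h at room temperature, pH 7.2, before PKLight addition. Values are normalized to DMSO-only wells.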

[12] = target: Pyruvate kinase PKM (Homo sapiens) (UniProt P14618); experiment: qHTS Assay for Activators of Human Muscle Pyruvate Kinase (AID 954; active means well fitted curve in the direction sought with a large enough effect, not every such curve was filed as active;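 further: 0% = uninhibited enzyme and -100% = no enzyme or full thiadiazolimine inhibition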)
Chain of Pyruvate kinase PKM (Homo sapiens) (P14618 whole entry, looked up): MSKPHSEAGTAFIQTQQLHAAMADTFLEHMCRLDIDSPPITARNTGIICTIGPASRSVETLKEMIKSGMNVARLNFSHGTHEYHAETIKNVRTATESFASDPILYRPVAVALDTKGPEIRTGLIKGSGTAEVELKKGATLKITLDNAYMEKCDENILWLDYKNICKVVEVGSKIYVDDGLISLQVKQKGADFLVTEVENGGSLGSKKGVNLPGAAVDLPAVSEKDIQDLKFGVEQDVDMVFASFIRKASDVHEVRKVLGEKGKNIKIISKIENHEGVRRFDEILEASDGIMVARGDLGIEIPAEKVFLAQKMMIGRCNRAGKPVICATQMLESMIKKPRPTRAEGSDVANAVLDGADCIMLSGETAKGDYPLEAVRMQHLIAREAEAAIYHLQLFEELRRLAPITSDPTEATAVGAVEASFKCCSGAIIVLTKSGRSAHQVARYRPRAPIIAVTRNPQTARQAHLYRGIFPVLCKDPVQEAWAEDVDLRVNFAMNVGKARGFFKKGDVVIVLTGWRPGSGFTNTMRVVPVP
Summary of the method: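 Luminescence from a luciferase ATP-detection/stop reagent reported PKM2 activity. Reactions contained 0.1 nM purified human enzyme, 0.5 mM PEP, 0.1 mM ADP and 7 mM MgCl2 at pH 7.2, run 1 h at RT.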

[13] = target: Alpha-galactosidase A (Homo sapiens) (UniProt P06280); experiment: Counterscreen for Glucocerebrosidase Inhibitors: qHTS Assay for Human alpha-Galactosidase at pH 4.5 (AID 992); further: 0% is about no effect
Summary of the method: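 Enzyme at 2 nM final was combined with compound (0.7 nM to 77 uM) and 80 uM 4-methylumbelliferyl alpha-D-galactopyranoside in 50 mM citric acid, 0.005% Tween-20, pH 4.5. After 20 min at room temperature, fluorescence was read (Ex 365/Em 440 nm); AC50 came from Hill fits.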

[14] = target: alpha-glucosidase (Oryza sativa, rice) (UniProt Q653V4); experiment: Counterscreen for Glucocerebrosidase Inhibitors: qHTS Assay for Rice alpha-Glucosidase at pH 5.0 (AID 997);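 further: 0% = full activity with enzyme and -100% = basal without enzyme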
Summary of the method: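 Rice alpha-glucosidase (4 nM final) with 400 uM 4-methylumbelliferyl-alpha-D-glucopyranoside in citrate buffer pH 5.0, 20 min at room temperature, stopped at pH 10; fluorescence 365/440 nm, compounds 0.7 nM–77 uM, AC50 from Hill fits.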

[15] = Counterscreen for APE1 Inhibitors: Fluorescent Dye Displacement Validation Assay (AID 1707);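 further: plate controls were ThO with dsDNA and no compound for no effect and ThO without dsDNA for full effect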
Summary of the method: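 Thiazole Orange displacement from dsDNA: 250 nM ThO with 50 nM TAMRA-labelled abasic-site (tetrahydrofuran) duplex in 50 mM Tris-HCl pH7.5, 50mM NaCl, 2 mM MgCl2, 0.01% Tween-20. Loss of endpoint fluorescence (ex 480 nm, em 540 nm) flags DNA binders.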

[16] = qHTS for differential inhibitors of proliferation of Plasmodium falciparum line 7G8 (AID 1815);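 further: parasite growth measured after three days of incubation; plate controls were vehicle wells for no effect and reference inhibitor wells for full effect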
[17] = qHTS for differential inhibitors of proliferation of Plasmodium falciparum line GB4 (AID 1816); conditions: Potency: Plasmodium falciparum GB4 proliferation inhibition;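 further: parasite growth measured after 72 h incubation; 0% = vehicle DMSO and -100% = reference inhibitor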
[18] = qHTS for differential inhibitors of proliferation of Plasmodium falciparum line 3D7 (AID 1876);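 further: parasite growth measured after three days of culture; 0% = vehicle wells and -100% = reference inhibitor wells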
[19] = qHTS for differential inhibitors of proliferation of Plasmodium falciparum line D10 (AID 1877);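 further: parasites grown with compound for 72 h before DNA staining; plate controls were vehicle wells for no effect and reference inhibitor wells for full effect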
[20] = qHTS for differential inhibitors of proliferation of Plasmodium falciparum line Dd2 (AID 1882); conditions: Potency: Plasmodium falciparum Dd2 proliferation inhibition;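 further: plate controls were DMSO vehicle for no effect and 0.29 µM artemisinin for full effect; nearly all actives have a fitted effect of over 65% in size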
Summary of the method: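 Dd2-infected erythrocytes (0.3% parasitemia, 2.5% hematocrit final) incubated with compound 72 h at 37 C, 5% CO2; lysed with saponin/Triton buffer containing SYBR Green I, incubated overnight in the dark, then read by fluorescence (485/535 nm). Normalized to 0.29 uM artemisinin and DMSO.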

[21] = qHTS for differential inhibitors of proliferation of Plasmodium falciparum line W2 (AID 1883); conditions: Potency: Plasmodium falciparum W2 proliferation inhibition;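 further: parasites grown with compound for 72 h before lysis and staining; 0% = vehicle wells and -100% = control inhibitor wells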
[22] = qHTS for differential inhibitors of proliferation of Plasmodium falciparum line HB3 (AID 1886); conditions: Potency: Plasmodium falciparum HB3 proliferation inhibition;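 further: parasites grown with compound for 72 h before SYBR Green readout; plate controls were vehicle for no effect and reference inhibitor for full effect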
[23] = qHTS Assay for Modulators of Human Peripheral Myelin Protein 22 (PMP22) Expression/Activity (AID 1967; active means well fitted curve in the direction sought with a large enough effect in the signal ratio; the % refers to the signal ratio;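 further: 0% = untreated cells and 100% end not stated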)
Summary of the method: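 MSC80 mouse Schwann cells stably carrying Pmp22 promoter–green click beetle luciferase plus EF-alpha–red luciferase control were dosed for 24h at 37 °C. Dual-colour luminescence was filter-overlap corrected; %Activity came from green/red ratio versus untreated cells.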

[24] = target: Ferritin light chain (Equus caballus) (UniProt P02791); experiment: qHTS Validation Assay for Identification of Novel General Anesthetics (AID 2323); further: on the % scale 0 is the no-effect control and ±100 the full control effect
Chain of Ferritin light chain (Equus caballus) (P02791 2-175 limits assumed): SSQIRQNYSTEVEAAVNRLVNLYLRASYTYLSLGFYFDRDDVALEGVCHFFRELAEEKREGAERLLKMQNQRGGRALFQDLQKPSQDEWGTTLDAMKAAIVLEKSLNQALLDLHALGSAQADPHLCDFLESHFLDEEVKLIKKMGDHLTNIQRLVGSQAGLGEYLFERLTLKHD
Summary of the method: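 Competitive displacement of profluorescent 1-aminoanthracene (1-AMA, 50% saturated solution in PBS) from 10 uM horse-spleen apoferritin. Compounds incubated 10 min at room temperature; fluorescence read at 380 nm excitation/535 nm emission, normalized to free 1-AMA and complex, fitted with four-parameter Hill equation.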

[25] = target: ATP-dependent DNA helicase Q1 (Homo sapiens) (UniProt P46063); experiment: qHTS Validation Assay for Inhibitors of RecQ-Like Dna Helicase 1 (RECQ1) (AID 2353);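 further: plate controls were DMSO vehicle for no effect and enzyme-free control for full effect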
Chain of ATP-dependent DNA helicase Q1 (Homo sapiens) (P46063 whole entry, looked up): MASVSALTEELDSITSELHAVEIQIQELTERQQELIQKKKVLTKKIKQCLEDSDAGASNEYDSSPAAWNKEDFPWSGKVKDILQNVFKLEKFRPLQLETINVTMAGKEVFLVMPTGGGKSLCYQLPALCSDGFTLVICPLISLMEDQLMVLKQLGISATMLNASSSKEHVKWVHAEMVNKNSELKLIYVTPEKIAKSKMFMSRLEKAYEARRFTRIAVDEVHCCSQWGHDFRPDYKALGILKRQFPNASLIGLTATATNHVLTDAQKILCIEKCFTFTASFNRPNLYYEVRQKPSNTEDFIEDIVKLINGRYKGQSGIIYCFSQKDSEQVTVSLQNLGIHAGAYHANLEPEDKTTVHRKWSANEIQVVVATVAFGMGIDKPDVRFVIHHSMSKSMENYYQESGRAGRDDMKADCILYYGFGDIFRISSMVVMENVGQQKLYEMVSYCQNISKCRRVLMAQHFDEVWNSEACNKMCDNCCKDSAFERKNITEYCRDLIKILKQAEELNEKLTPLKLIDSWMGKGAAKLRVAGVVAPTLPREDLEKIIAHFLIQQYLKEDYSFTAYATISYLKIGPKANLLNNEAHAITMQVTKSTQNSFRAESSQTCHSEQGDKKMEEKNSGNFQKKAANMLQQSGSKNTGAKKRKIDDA
Summary of the method: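 50 nM RECQ1T1 preincubated 15 min with compound in Tris pH 8.0 buffer with MgCl2, DTT, Tween-20 and 2.5 ug/ml poly(dI-dC); started with 200 nM TAMRA/BHQ-2 forked duplex and 2 mM ATP. Unwinding read as fluorescence (525/598 nm), two reads 2 h apart.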

[26] = target: RecQ-like DNA helicase BLM (Homo sapiens) (UniProt P54132); experiment: qHTS Validation Assay for Inhibitors of Bloom's syndrome helicase (BLM) (AID 2364);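 further: plate controls were DMSO vehicle for no effect and enzyme-free control for full effect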
Summary of the method: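 50 nM BLM preincubated 15 min at room temperature with compound in pH 8.0 Tris buffer containing 2.5 ug/ml poly(dI-dC); started with 200 nM TAMRA/BHQ-2 forked duplex and 2 mM ATP (final). Unwinding read as TAMRA fluorescence increase, two reads 2 h apart.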

[27] = Validation screen for small molecules that induce DNA re-replication in MCF 10A normal breast cells (AID 463097); further: 0% is about no effect; nearly all actives have a fitted effect of over 60% in size
Summary of the method: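 Readout: Hoechst nuclear fluorescence intensity, 405 ex / 500-530 em, by scanning plate imager; re-replication scored as increase in nuclei with elevated DNA content. Cells exposed to compound 48 hr, 37 C, 5% CO2 beforehand.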

[28] = Quantitative high throughput screen for delayed death inhibitors of the malarial parasite plastid, 96 hour incubation (AID 488745);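 further: luciferase-expressing P. falciparum in erythrocytes at 2% hematocrit and 0.1% parasitemia; on the % scale 0 is the no-effect control and ±100 the full control effect; nearly all actives have a fitted effect of over 70% in size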
Summary of the method: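 Infected erythrocytes were added to compound in Albumax-supplemented RPMI 1640 at 0.1% parasitemia and 2% hematocrit (final), incubated 96 h at 37 C under 5% CO2, then luciferase reagent was added and luminescence measured.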

[29] = Quantitative high throughput screen for delayed death inhibitors of the malarial parasite plastid, 48 hour incubation (AID 488752); further: on the % scale 0 is the no-effect control and ±100 the full control effect; nearly all actives have a fitted effect of over 65% in size
Summary of the method: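 Readout is firefly luciferase luminescence from a reporter integrated into the parasite genome, with lower signal taken as inhibited growth. Infected red cells (0.1% parasitemia, 2% hematocrit final) are cultured with compound for one 48 h cycle at 37 C.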

[30] = target: M-phase phosphoprotein 8 (Homo sapiens) (UniProt Q99549); experiment: qHTS Validation Assay for Inhibitors for MPP8 Chromodomain Interactions with Methylated Histone Tails (AID 488949);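 further: AlphaScreen signal from MPP8 chromodomain bound to biotinylated H3K9me3 peptide; top concentration of the series differs between compounds; on the % scale 0 is the no-effect control and ±100 the full control effect; nearly all actives have a fitted effect of over 55% in size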
Chain of M-phase phosphoprotein 8 (Homo sapiens) (Q99549 whole entry, looked up): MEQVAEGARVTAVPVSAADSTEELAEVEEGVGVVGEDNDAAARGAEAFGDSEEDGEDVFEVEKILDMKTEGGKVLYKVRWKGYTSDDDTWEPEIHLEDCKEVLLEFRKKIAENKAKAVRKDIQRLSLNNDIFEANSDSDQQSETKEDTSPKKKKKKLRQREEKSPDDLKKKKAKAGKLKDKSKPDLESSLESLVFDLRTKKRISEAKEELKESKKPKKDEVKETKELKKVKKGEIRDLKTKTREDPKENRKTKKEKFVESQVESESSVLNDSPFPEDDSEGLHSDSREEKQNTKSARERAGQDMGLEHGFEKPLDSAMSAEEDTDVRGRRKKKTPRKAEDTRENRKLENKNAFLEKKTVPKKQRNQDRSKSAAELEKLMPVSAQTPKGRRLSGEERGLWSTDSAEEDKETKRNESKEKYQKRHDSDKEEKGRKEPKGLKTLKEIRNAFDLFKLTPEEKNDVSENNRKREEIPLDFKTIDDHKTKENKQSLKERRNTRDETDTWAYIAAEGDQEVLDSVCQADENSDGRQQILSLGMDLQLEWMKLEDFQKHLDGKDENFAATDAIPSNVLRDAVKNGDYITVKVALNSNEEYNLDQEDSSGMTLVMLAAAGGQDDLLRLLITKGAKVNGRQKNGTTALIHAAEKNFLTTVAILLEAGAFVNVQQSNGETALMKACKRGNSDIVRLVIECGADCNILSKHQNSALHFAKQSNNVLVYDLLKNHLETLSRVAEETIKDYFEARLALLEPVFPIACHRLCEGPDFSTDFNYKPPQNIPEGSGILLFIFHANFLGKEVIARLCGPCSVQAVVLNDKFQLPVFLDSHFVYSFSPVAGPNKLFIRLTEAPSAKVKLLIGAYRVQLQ
Summary of the method: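 MPP8 (50 nM) was preincubated with biotinylated H3(1-18)K9me3 peptide (50 nM) in PBS pH 7.4, 0.01% Tween-20 for 30 min at room temperature, then with compounds for 30 min; binding was detected by AlphaScreen.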

[31] = target: Transient receptor potential cation channel subfamily V member 1 (Homo sapiens) (UniProt Q8NER1); experiment: HTS Assay for Compounds that Act as Enhancers of the Vanilloid Receptor 1 (AID 488979); further: 0% is about no effect
Summary of the method: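 TRPV1 cells loaded with Fluo-8 calcium dye; compound added and Ca2+ signal (ex 480/em 520 nm) followed 3 min, then capsaicin at EC20 added and read 2 more min to detect enhancement.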

[32] = target: Thyrotropin receptor (Homo sapiens) (UniProt P16473); experiment: qHTS Assay for Antagonists of the Thyroid Stimulating Hormone Receptor (AID 488980); further: 0% is about no effect
Chain of Thyrotropin receptor (Homo sapiens) (P16473 whole entry, looked up): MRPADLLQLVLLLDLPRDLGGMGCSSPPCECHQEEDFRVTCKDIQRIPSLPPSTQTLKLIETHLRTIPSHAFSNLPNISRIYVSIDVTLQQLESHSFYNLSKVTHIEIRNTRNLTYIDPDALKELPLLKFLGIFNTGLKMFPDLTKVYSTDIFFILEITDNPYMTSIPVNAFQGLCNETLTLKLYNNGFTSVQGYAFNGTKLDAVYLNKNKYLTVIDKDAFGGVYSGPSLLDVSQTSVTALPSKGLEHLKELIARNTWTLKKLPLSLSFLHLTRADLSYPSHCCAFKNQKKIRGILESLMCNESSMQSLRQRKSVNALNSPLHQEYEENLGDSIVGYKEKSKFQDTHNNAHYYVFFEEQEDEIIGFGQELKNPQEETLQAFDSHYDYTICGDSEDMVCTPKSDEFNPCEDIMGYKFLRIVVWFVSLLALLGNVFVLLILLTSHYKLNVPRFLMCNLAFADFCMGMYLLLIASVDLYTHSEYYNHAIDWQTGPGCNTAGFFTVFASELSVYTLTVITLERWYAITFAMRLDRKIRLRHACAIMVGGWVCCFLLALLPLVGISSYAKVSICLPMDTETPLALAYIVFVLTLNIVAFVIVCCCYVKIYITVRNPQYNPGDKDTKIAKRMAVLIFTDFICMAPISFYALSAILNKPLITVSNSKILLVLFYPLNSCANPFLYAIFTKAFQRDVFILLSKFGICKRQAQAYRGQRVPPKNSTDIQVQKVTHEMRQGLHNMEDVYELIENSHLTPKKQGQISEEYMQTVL
Summary of the method: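 HEK293 cells transfected with human TSHR, suspended in HEPES-buffered HBSS with 70 uM RO 20-1724, were treated with compounds plus TSH at EC80 (4 nM final). cAMP was measured by competitive HTRF (cryptate anti-cAMP antibody, cAMP-d2 acceptor).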

[33] = target: Thyrotropin-releasing hormone receptor (Homo sapiens) (UniProt P34981); experiment: qHTS for Small Molecule Agonists and Allosteric Enhancers of Human TRH Receptor: Validation Screen for Agonists (AID 493127;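 active means calcium activation more than 3 SD above the typical response in the agonist read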;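 further: intracellular calcium rise by fluo-8 fluorescence before TRH EC20 addition; 0% is about no effect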); conditions: TRH receptor agonist cell assay; at 2 µM; hits give high values
Chain of Thyrotropin-releasing hormone receptor (Homo sapiens) (P34981 whole entry, looked up): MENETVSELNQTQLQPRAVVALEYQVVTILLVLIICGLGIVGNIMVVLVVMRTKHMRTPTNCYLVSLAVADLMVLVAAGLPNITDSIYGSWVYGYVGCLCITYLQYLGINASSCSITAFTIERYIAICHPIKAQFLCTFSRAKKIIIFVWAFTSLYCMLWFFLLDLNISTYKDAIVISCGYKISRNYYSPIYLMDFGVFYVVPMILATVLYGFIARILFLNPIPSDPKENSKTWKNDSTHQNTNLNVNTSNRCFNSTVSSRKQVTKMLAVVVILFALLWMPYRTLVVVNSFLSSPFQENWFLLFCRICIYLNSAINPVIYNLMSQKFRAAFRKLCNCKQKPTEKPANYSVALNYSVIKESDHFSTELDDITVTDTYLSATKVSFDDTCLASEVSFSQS
Summary of the method: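 Cells 2000/well, 10% FCS, 18 h 33.5C/5% CO2 → fluo-8 Ca dye, RT 30 min–1.5 h → FDSS baseline 10 × 1 s → compound added → 230 cycles (1 s/cycle) agonist mode. TRH controls.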

[34] = target: Galactokinase (Homo sapiens) (UniProt P51570); experiment: qHTS Validation Assay for Inhibitors of Human Galactokinase (GALK) (AID 493189); further: 0% is about no effect
Summary of the method: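 GALK (5 nM) with 35 uM ATP and 100 uM galactose in HEPES pH8.0, MgCl2, NaCl, DTT, BSA; 1 h at room temperature. Residual ATP read by Kinase-Glo Plus luminescence after 10 min.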

[35] = Validation screen for small molecules that induce DNA re-replication in SW480 colon adenocarcinoma cells (AID 504364); further: 0% is about no effect
Summary of the method: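 250 cells/well; compound pinned in; 48 hr, 37 C, 5% CO2; Hoechst added, 40 min; nuclear fluorescence imaged, 405 ex / 500-530 em; re-replication scored as increase in high-intensity nuclei.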

O=S(=O)(O)C1CCNCC1
inactive: activity change, negative = inhibition [1] 5.14% [at 38 µM] | Potency [2] | outcome [3] | Potency [4] > 46 µM | Potency [5] | Potency [6] | Potency [7] | activation [8] 1.41% | outcome [9] | Potency [10] | outcome [11] | outcome [12] | outcome [13] | outcome [14] | outcome [15] | Potency [16] | Potency [17] | Potency [18] | Potency [19] | Potency [20] | Potency [21] | Potency [22] | outcome [23] | outcome [24] | outcome [25] | Potency [26] | Potency [27] | Potency [28] | Potency [29] | Potency [30] | outcome [31] | outcome [32] | activation [33] 0.125% | outcome [34] | Potency [35]
